In the library only some 2.1% were active in any assay of this set; here they are far more common.
TDP-43 yeast inh: rescues yeast growth from TDP-43 toxicity; TDP-43 expressing yeast growth rescue, BacTiter-Glo, 24 h; Potency, µM (highest dose often 46.1 µM), actives largely listed as activators; hit rate 1.8% among 410,000; AID 652104; also: nearly all actives have a fitted effect of over 50% in size
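Luminescence from BacTiter-Glo reports growth of TDP-43-expressing yeast after 24 hr at 30 deg C with compound. Cells were raffinose-pregrown to mid-log, then seeded in galactose medium at OD600=0.02.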
FUS yeast rescue: suppressors of FUS proteinopathy in yeast. hit rate 0.24% among 390,000. Potency, µM (top dose mostly 76.6 µM), hits mostly activators. S. cerevisiae FUS-expressing, growth rescue, OD600, 24 h; also: nearly all actives have a fitted effect of over 55% in size
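Cultures pregrown in 2.5% raffinose medium are shifted to minimal medium containing 2% galactose to express toxic FUS. Compounds are tested at several concentrations. After 24hr at 30C, growth is quantified at 600 nm absorbance.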
Abeta yeast res: restores growth of yeast expressing A-beta42 peptide; yeast expressing A-beta42, growth rescue, OD600, 48 h; response scale: 0% DMSO, 100% iron-clioquinol control; Potency, µM (highest dose often 46.1 µM), usual class: activators; hit rate 0.063% among 410,000; also: nearly all actives have a fitted effect of over 55% in size
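Yeast A-beta toxicity model in growth medium with pinned compounds, 48 h at 30 C; growth read as absorbance at 600 nm. Normalized to FeCl3/clioquinol equimolar mix (positive) and DMSO (negative).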
aSyn rescue: inhibitors of alpha-synuclein toxicity in yeast. Yeast expressing alpha-synuclein, growth rescue, BacTiter-Glo, 24 h. hit rate 0.14% among 370,000. Potency, µM (highest dose often 46.1 µM), hits mostly activators; also: nearly all actives have a fitted effect of over 65% in size
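Galactose-induced alpha-syn yeast (OD600=0.02, raffinose-pregrown) + pinned cpd, 24 hr, 30 deg C; growth by BacTiter-Glo luminescence. Growth restoration scores as activation.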
Numbers stand for hits; i = inactive; ? = inconclusive; nt = no result given; [ ] = another dose, or the depositor's remark. Calls follow the shape of the dose curve; as a rule, active = well fitted curve in the direction sought with a large enough effect; inconclusive = small, poorly fitted or top-dose-only effect, or another doubt; inactive = no such curve, though single readings can be large; an effect the other way counts as inactive or inconclusive.

SMILES	TDP-43 yeast inh	FUS yeast rescue	Abeta yeast res	aSyn rescue
COc1ccc(-c2nc(C)c(CCNC(=O)c3cccs3)s2)cc1OC	22µM	i	i	i
O=C(NC1CCCCN(Cc2cccc(F)c2)C1=O)c1cccc(C(F)(F)F)c1 (configuration not stated)	nt	i	nt	nt
COc1ccccc1C(=O)NS(=O)(=O)c1ccc(C)cc1	18µM	i	i	?
CNc1ccc(/C=C2\C=Cc3ccccc32)cc1I	nt	nt	nt	i
C(=N\NC1=Nc2cccc3cccc1c23)/c1ccccn1	20µM	i	?	i
CCOC(=O)/C=C/C(=O)OCC(=O)Nc1ccc([N+](=O)[O-])cc1	14µM	i	nt	i
Cn1c(=O)c2[nH]c(N=NN3CCCCC3)nc2n(C)c1=O	i	i	i	i
Cc1ccc(NC(=O)c2ccc(Cn3cc(Br)cn3)o2)cc1	16µM	i	i	i
O=C(NCCc1csc(-c2ccc(F)cc2)n1)c1c(F)cccc1Cl	13µM	i	i	nt
COc1ccc(C)c2sc(N3CCN(C(=O)c4cccc(F)c4)CC3)nc12	i	i	i	nt
COc1ccc(/C(N)=N/OC(=O)CC2CCCCC2)cc1	3.16µM	i	i	i
O=C(Nc1ccc2ccccc2c1)C(C1CC1)n1c(=O)c(-c2cc3ccccc3[nH]2)nc2ccccc21 (configuration not stated)	i	i	i	?
O=c1ccsn1Cc1ccccc1	10µM	nt	i	i
O=C(CCCCCN1C(=O)C2C3C=CC(C3)C2C1=O)Nc1ccc2ncccc2c1 (configuration not stated)	nt	i	nt	nt
CC(C)c1onc(C(=O)Nc2cccc(Cl)c2)c1[N+](=O)[O-]	10µM	i	i	i
CCN1CCCCC(NC(=O)c2ccccc2)C1=O (configuration not stated)	nt	i	nt	nt
CN1C2=NC(c3ccccc3)CC(=O)N2/C(=C\c2ccccc2)C1c1ccccc1C(F)(F)F (configuration not stated)	nt	i	nt	nt
CCc1ccc(C2=CC(c3cccc(OC)c3OC)n3c(nc4ccccc43)N2)cc1 (configuration not stated)	i	i	i	nt
Nc1nc2ccccc2cc1C(=O)NCCCCc1ccccc1	28µM	i	?	i
COC(=O)c1ccccc1NC(=O)c1ccc2c(c1)CC(C)O2 (configuration not stated)	13µM	i	i	i
Cc1ccc(Cl)cc1-c1cc(C(=O)NCc2ccco2)[nH]n1	14µM	i	i	i
COc1ccc(N(C(=O)c2snc(C(N)=O)c2N)C(C(=O)NC2CCCC2)c2ccc3ncccc3c2)cc1 (configuration not stated)	i	28µM	i	i
COc1ccc(C2=CC(=O)C[C@H](c3ccc(OC)cc3)C2)cc1	14µM	?	i	i
Cc1ccc(-c2csc3nc[nH]c(=S)c23)cc1C	25µM	i	?	?
Cc1ccc(NC(=O)c2cc(C)n(-c3ccccc3)c2C)cc1	25.1µM	i	i	i
SMILES	TDP-43 yeast inh	FUS yeast rescue	Abeta yeast res	aSyn rescue
Cc1csc(SCc2nnc(-c3ccccc3Br)o2)n1	i	i	i	i
CCOC1(c2ccccc2)OC(=O)c2ccccc21 (configuration not stated)	i	i	i	i
Cc1cc(C(=O)O[C@H]2CCC[C@]3(C(=O)N(Cc4ccccc4)c4ccccc43)[C@H]2NC(=O)CCc2ccccc2)no1	nt	i	nt	nt
COc1cccc(S(=O)(=O)N2CCN(c3nc(-c4cccs4)nc4ccccc34)CC2)c1	nt	nt	nt	i
COc1ccc(NC(=O)c2ccco2)cc1NC(=O)c1cccc(C)c1OC	?	i	i	nt
C=CCNC(=O)/C(C#N)=C/c1ccccc1Cl	i	i	?	i
CCOc1ccccc1C(=O)Nc1cccc2ccccc12	?	i	i	i
COc1ccc2c(c(-c3ccccc3)cn2C)c1-c1ccccc1	nt	i	nt	nt
O=Nc1c(O)n(Cc2ccc(Cl)c(Cl)c2)c2ccccc12	i	i	i	13µM
COC(=O)[C@H]1C[C@]2(C(/C=C(\C)CCC=C(C)C)S(=O)(=O)c3ccccc3)c3ccccc3N[C@H]2N1 (some centres not stated)	nt	i	nt	nt
COc1ccccc1CN(C)CC(=O)Nc1cccc(S(=O)(=O)N2CCCCC2)c1	3.16µM	i	i	i
N#Cc1cccc2c1-c1ccccc1/C2=N/NC(N)=S	11µM	i	i	i
O=C(NCCc1csc(-c2cccnc2)n1)c1c(F)cccc1F	i	i	i	i
COc1ccc([C@H]2CC(=O)C=C(c3ccc4ccccc4c3)C2)cc1OC	16µM	i	i	i
Cc1ccc(CNc2ncnc3c2cnn3-c2ccc(C)cc2C)cc1	35µM	i	i	nt
COc1ccc(-c2c(NC(=O)c3ccco3)oc3c(C)cccc3c2=O)cc1	14µM	i	i	i
Cc1cccc(Nc2n[nH]c(=S)s2)c1C	i	i	i	i
Nn1c(SCC(=O)NC2CCCCC2)nnc1-c1cc(-c2ccc(F)cc2)n[nH]1	nt	i	nt	nt
CCCCCCCNC(=O)C1(CC2CC(c3cccc(Br)c3)=NO2)CCN(C(=O)CCCCCBr)CC1 (configuration not stated)	?	28µM	i	i
CC(C)C(=O)N[C@H]1[C@H](O)CCC[C@@]12C(=O)N(Cc1ccccc1)c1ccccc12	nt	i	nt	nt
CCOC(=O)N1CCC(NC(=O)c2ccc3c(c2)N(Cc2cc(C)ccc2C)C(=O)c2ccccc2S3=O)CC1 (configuration not stated)	i	?	i	nt
C[C@@H]1CC2[C@@H]3CC[C@H]4CC(=O)CC[C@]4(C)C3=CC[C@]2(C)[C@@]1(O)C(=O)CO (some centres not stated)	10µM	i	i	i
CCC[N+](C)(C)c1ccc(/C=C/c2ccnc3ccccc23)cc1	nt	nt	nt	i
CCCOc1ccc(F)cc1-c1cc(C(=O)NCc2ccccc2OC)[nH]n1	35µM	i	i	i
O=C(CN1c2cccc3cccc(c23)S1(=O)=O)NCc1ccc2c(c1)OCO2	i	i	i	i
SMILES	TDP-43 yeast inh	FUS yeast rescue	Abeta yeast res	aSyn rescue
COc1ccc(N2CCN(CCCNC(=O)CCc3cccc(Cl)c3)CC2)cc1	nt	i	nt	nt
Cc1cccc2cc3c(N)c(C#N)sc3nc12	3.16µM	i	i	?
COC(=O)c1ccc(NCc2c(O)ccc(O)c2Br)cc1Cl	20µM	nt	i	i
CSc1ccc(/C=C2\C=C(C(O)c3ccc(SC)cc3)c3ccccc32)cc1 (configuration not stated)	nt	nt	nt	i
COc1cc(O)c2c(c1)OC(c1ccc(O)cc1)CC2=O (configuration not stated)	13µM	i	i	i
CC(=O)N1CCc2c(sc3c2c(=O)n(Cc2ccccc2)c(=O)n3Cc2ccccc2F)C1	i	i	i	nt
O=C1c2ccccc2C(=O)N1CCCc1c[nH]c2ccc(Cl)cc12	10µM	nt	i	i
O=C(NC1CCCCN(Cc2ccc(Cl)cc2)C1=O)c1cccs1 (configuration not stated)	nt	i	nt	nt
CC(C)C(=O)NC(=S)/C=C1/N(C)c2ccccc2C1(C)C	35µM	i	?	i
C=CCSc1nnc(-c2cc3c(C(F)(F)F)nn(C)c3s2)n1C	i	i	i	i
O=C(CCCc1cccs1)Nc1nc2c(s1)CCCC2	13µM	i	?	i
O=C(O)CN1C(=O)/C(=C\c2cccc(OCc3ccc(Cl)cc3)c2)SC1=S	?	i	?	i
O=C(Nc1ccccc1Sc1ccccc1)c1cnn2c1NC(=C1CC1)C=C2C(F)F	nt	nt	nt	i
